# Assay results reported in the supplement of paper PMC8975748.
# Where a name gives a salt, the structure may show the parent alone.
# System: Saccharomyces cerevisiae BY4741 SeMeCo community
# Test: z-score of subpopulation abundance vs DMSO median, subpopulation auxotrophic for U; higher = larger share of this subpopulation than in DMSO controls
# Conditions: 10 µM; 24 h; SM minimal medium; subpopulation (auxotrophy): U
# In short: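 Subpopulation abundance was reported as a z-score against the median of vehicle wells. The Saccharomyces cerevisiae BY4741 community, carrying four plasmids that each restored one auxotrophy and encoded a distinct fluorescent protein, was grown 24 h in minimal SM medium in 384-well plates holding library drugs at 10 µM final. Cells were paraformaldehyde-fixed and imaged by automated confocal microscopy, with single-auxotroph fluorescent strains used for thresholds and autofluorescence correction.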
row,SMILES,z-score of subpopulation abundance
1,NC(=O)N1c2ccccc2CC(=O)c2ccccc21 [Oxcarbazepine],0.16
2,CC(=O)OCC1=C(C(=O)O)N2C(=O)[C@@H](NC(=O)CSc3ccncc3)[C@H]2SC1 [Cephapirin Benzathine],1.05
3,COc1ccc(C[C@H](N)C(=O)N[C@H]2[C@@H](O)[C@H](n3cnc4c(N(C)C)ncnc43)O[C@@H]2CO)cc1 [Puromycin 2HCl],0.92
4,OCc1ccccc1O[C@@H]1O[C@H](CO)[C@@H](O)[C@H](O)[C@H]1O [Salicin],-0.42
5,O=C(CCCN1CCC(O)(c2ccc(Cl)cc2)CC1)c1ccc(F)cc1 [Haloperidol],-0.4
6,COc1cc(O)c(C(=O)Nc2nc(C(=O)NCCN(C(C)C)C(C)C)cs2)cc1OC [Acotiamide],-0.39
7,CC(=O)OCC(CCn1cnc2cnc(N)nc21)COC(C)=O [Famciclovir],-0.77
8,O=C(c1ccccc1)c1ccc2n1CCC2C(=O)O (centres undefined) [Ketorolac],-0.78
9,NNc1nncc2ccccc12 [Hydralazine HCl],0.89
10,COc1cccc2c1C(=O)c1c(O)c3c(c(O)c1C2=O)CC(O)(C(=O)CO)CC3OC1CC(N)C(O)C(C)O1 (centres undefined) [Doxorubicin (Adriamycin) HCl],4.2
11,CCN1CCCC1CNC(=O)c1cc(S(N)(=O)=O)ccc1OC (centres undefined) [Sulpiride],-0.56
12,CCCN[C@H]1CCc2nc(N)sc2C1 [Pramipexole],0.72
13,Cc1c(Nc2ncccc2C(=O)O)cccc1C(F)(F)F [Flunixin Meglumin],0.63
14,COc1ccc2[nH]c([S+]([O-])Cc3ncc(C)c(OC)c3C)nc2c1 (centres undefined) [Omeprazole Sodium],-1.22
